Data: PubChem BioAssay

What follows are compounds tested against Calmodulin-1 (Homo sapiens) (UniProt P0DP23) (assay: small molecules binding calmodulin-1 with EGTA – biochemical, small-molecule microarray, Cy5-labelled CALM1, profiling panel (AID 1111;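 also: labelled calmodulin applied in Tris saline Tween buffer holding calcium plus EGTA and DTT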)). Conditions: Cy5-CALM1 binding fluorescence, higher = more signal.

| Compound | composite z-score |
| --- | --- |
| O=C1[C@H]2C=C(Br)[C@H](C[C@@H]2c2ccccc2)[C@@]12CO2 | -0.428 |
| COc1ccc(C#Cc2ccc3c(c2)[C@]2(C(=O)N3)[C@H](c3ccccc3OCCO)N3[C@H](c4ccccc4)[C@H](c4ccccc4)OC(=O)[C@H]3[C@@H]2C(=O)O)cc1 | 1.22 |
| O=C1O[C@H](c2ccccc2)[C@H](c2ccccc2)N2[C@H]1[C@@H](C(=O)N1CCN(c3ncccn3)CC1)[C@]1(C(=O)Nc3ccc(C#CC4=CCCCC4)cc31)[C@H]2c1ccc(O)cc1 | 0.961 |
| C=CC[C@@]1(C(N)=O)N=C(c2ccc(OCCCO)cc2)O[C@@H]1c1ccccc1CN=[N+]=[N-] | 1.64 |
| COC(=O)[C@@]1(Cc2ccccc2)[C@H]2c3cc(C(=O)N4CCCC4)n(Cc4nc5ccccc5[nH]4)c3C[C@H]2CN1C(=O)c1ccccc1 | 2.55 |
| O=C1O[C@H](c2ccccc2)[C@H](c2ccccc2)N2[C@H]1[C@@H](C(=O)O)[C@]1(C(=O)Nc3ccc(C#CC4=CCCCC4)cc31)[C@H]2c1ccccc1OCCO | 1.61 |
| COCCOC(=O)N1C(=O)[C@@]2(c3cc(C#Cc4ccc(OC)cc4)ccc31)[C@H](c1ccccc1OCCO)N1[C@H](c3ccccc3)[C@H](c3ccccc3)OC(=O)[C@H]1[C@@H]2C(=O)N1CCN(c2ncccn2)CC1 | 0.694 |
| C=C/C=C/[C@H]1C(=C)CN([C@@H](Cc2ccccc2)C(=O)OC)[C@@H]1[C@H](O)Cc1ccccc1 | -0.679 |
| C=CCOC(=O)[C@H]1[C@@H]2C(=O)O[C@@H](c3ccccc3)[C@@H](c3ccccc3)N2[C@@H](c2ccc(OCCOC(=O)[C@@H]3C[C@@H]4C(=O)N[C@@H](CCCC[N+](C)(C)C)C(=O)N4[C@@H]3c3ccc(O)cc3)cc2)[C@]12C(=O)Nc1ccccc12 | -0.0632 |
